Results reported in PubChem BioAssay AID1347417 (National Center for Advancing Translational Sciences (NCATS), 2020).
In all, about 120,000 compounds went through this assay and about 5,300 (4.4%) were called active. About 22% were inconclusive and are not listed. The sample as a whole holds a higher share of actives than the screen did. A number with no mark means an inactive call. Calls follow the shape of the dose curve; as a rule, active = well fitted inhibition curve with a large enough effect; inconclusive = small, poorly fitted or top-dose-only effect; inactive = no such curve, though single readings can be large or run the other way.

Assay: qHTS Primary assay for Inhibitors of Plasmodium falciparum Dd2 growth in vitro; also: nearly all actives have a fitted effect of over 65% in size;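 as to activity, negative = inhibition: plate controls were DMSO vehicle for no effect and reference drug for full effect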
Conditions: P. falciparum Dd2 growth, SYBR Green, 72 h; series mostly up to 28.9 µM; activity, negative = inhibition: at the top concentration
Summary of the method: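 Readout: SYBR Green fluorescence, 485 nm excitation, 535 nm emission, after ~16 h lysis at 37C. Before that, Dd2-infected red cells (2.5% hematocrit) grew 72 h with compound, 29 uM top final concentration.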
Potency is read from the fitted curve at half-maximal effect.

SMILES | Potency | outcome | activity, negative = inhibition
CN(C)S(=O)(=O)N1CCC(Oc2ccc(C(=O)NC3(C)CC3)cc2)CC1 | – | – | -8.77%
O=C(COc1ccccc1)NCc1ccc2c(c1)CCN2C(=O)c1ccc(F)cc1 | – | inactive | –
Cc1ccc(-c2nocc2CCC(=O)N2CCN(c3ccccc3F)CC2)cc1 | inactive | – | –
CCc1ccc(NC(=O)c2sc3nc4c(cc3c2N)CN(CC)CC4)cc1 | 11.2 µM (active) | – | –
O=C1CC(c2noc(-c3ccc(F)c(Cl)c3)n2)CN1c1ccc(F)cc1 (stereo not drawn) | – | – | 28.5%
O=C(CC1CC1)N1C[C@H]2OC(=O)N(CCc3cccc(Cl)c3)[C@H]2C1 | – | – | 2.24%
CCN1c2cc(C(=O)NCc3cccc(F)c3)ccc2C(=O)N2CCCCCC21 (stereo not drawn) | 3.55 µM (active) | – | –
O=C(NCc1ccccc1)[C@@H]1Cc2nc[nH]c2CN1Cc1cccc(OC(F)(F)F)c1 | 10 µM (active) | – | –
COc1ccccc1NC(=O)C1c2ccccc2C(=O)N(CC(C)C)C12CCCC2 (stereo not drawn) | 3.55 µM (active) | – | –
Cc1cc2nc3n(c(=O)c2n1CC(=O)NCc1ccc(F)cc1)CCCCC3 | – | inactive; activator; fitted 0.5012 uM | –
C[C@]1(O)CCN(C(=O)c2ccc(N3CC(=O)NC3=O)cc2)C[C@@H]1O | – | inactive | –
CNC(=O)[C@@H]1C[C@H](n2cc(CN(C)C(=O)c3cccc(F)c3F)nn2)CN1 | – | – | 18.4%
O=C(O)CCC(=O)N1Cc2[nH]cnc2C[C@H]1c1nc(-c2ccc3ccccc3c2)no1 | – | – | -13.2% [at 44.1 µM]
COc1ccc(C(=O)N2c3ccccc3CC2c2nc(C(C)C)no2)c(OC)c1 (stereo not drawn) | – | – | 4.25% [at 5.79 µM]
Oc1ccccc1CN1CCC(O)(c2csc(CN3CCN(c4ccccn4)CC3)n2)CC1 | 7.94 µM (active) | – | –
O=C(NCc1ccc(F)cc1)c1nc(-c2ccccc2)c2ccccn12 | 11.2 µM (active) | – | –
O=C(NCC1CC1)c1nc2c(o1)CCN(Cc1cccc(F)c1F)CC2 | – | – | -18.3% [at 44.1 µM]
Cn1cc(-c2cc(-c3cccnc3)c3cncn3c2)cn1 | – | – | -7.39% [at 44.1 µM]
COc1ccc(CCNC(=O)c2ccc(-n3c(C)cc4c3CCCC4)cc2)cc1OC | 11.2 µM (active) | – | –
COc1ccc(CNC(=O)NCC(=O)N2CCCCCCNC(=O)CC2c2ccccc2)cc1 (stereo not drawn) | 8.91 µM (active) | – | –
Cc1ccccc1NC1CCn2c(nc(C)c2C(=O)Nc2ccc(F)cc2)C1 (stereo not drawn) | – | – | -18.3% [at 44.1 µM]
CN1CC2(CCN(Cc3cn[nH]c3-c3ccccc3)CC2)CC1C(=O)N1CCOCC1 (stereo not drawn) | – | – | -19.7%
COc1cc(C(=O)Nc2ccc(-n3c(C)nc4ccccc4c3=O)cc2)cc(OC)c1OC | – | – | -5.62%
CCOc1ccccc1CNC(=O)C1CCCN(S(=O)(=O)c2ccc3c(ccn3C)c2)C1 (stereo not drawn) | – | – | -28.2%

SMILES | Potency | outcome | activity, negative = inhibition
COc1ccc(CCNC(=O)c2ccc3c(c2)nc(C)n3-c2ccc(Br)cc2)cc1OC | – | – | -28.2%
COCC(=O)NC1CCC12CCN(S(=O)(=O)c1c(C)noc1C)CC2 (stereo not drawn) | – | – | -17.4%
Cc1cccc(OCCSc2nc3ccc(NC(=O)COc4ccccc4C)cc3s2)c1 | – | – | -19.9%
Cc1ccc(CNC(=O)CCc2c(C)nc3c(c(C)nn3-c3ccccc3)c2C)cc1 | – | – | -16.4%
O=C(CCc1ccccc1)N1CCCCCC1c1nc(-c2ccccc2)no1 (stereo not drawn) | – | – | -10.1%
CS(=O)(=O)N(C1CCOCC1)C1CCN(C(=O)CC2CCCC2)CC1 | – | – | 36.5%
O=C(c1cccc(Cl)c1)N1CCN(c2cc(-c3cccs3)[nH]n2)CC1 | – | inactive | –
CCCN1CCN(C(=O)CC2CCCN(c3cnn(CCOC)c(=O)c3)C2)CC1 (stereo not drawn) | – | – | 53.5%
O=C(c1ccc(C(F)(F)F)cc1)N1CCn2c(nn(-c3cccc(Cl)c3)c2=O)C1 | – | – | -12.9%
COc1ccc(O[C@H]2COCCN(Cc3nccn3C)C2)cc1 | – | inactive [at 44.1 µM] | –
CC(C)c1nc(CNC(=O)c2ccc(N(C)C)nc2)no1 | – | – | -11.6%
COc1cccc(-n2c(=O)c3c(C)c(C(=O)N(C)C)sc3n(CC(=O)NCCc3ccc(OC)c(OC)c3)c2=O)c1 | – | – | -23.1%
Cc1cn2nc(C(=O)N3CCC(NC(=O)CCc4ccccc4)CC3)cc2c(=O)[nH]1 | 14.1 µM (active) | – | –
CC(C)c1ccc(NC(=O)c2cc(S(=O)(=O)N3CCc4ccccc4C3)ccc2F)cc1 | – | – | 29.4%
O=C(N[C@H]1CCOC[C@H]1C1CCOCC1)c1cccc2nccnc12 | – | – | -4.65%
O=C(c1ccc2[nH]ccc2c1)N1CCC(N2CC(OCC3CC3)C23CCOCC3)CC1 (stereo not drawn) | – | inactive | –
O=C1COc2ccc(-c3cncnc3)nc2CN1Cc1ccc(F)cc1 | – | inactive [at 44.1 µM] | –
Oc1ccc(-c2nc(C3CC3)nc3c2CN(Cc2ccc(F)cc2)CC3)cc1 | 5.62 µM (active) | – | –
COC(=O)c1cnn(-c2ccc(C(=O)Nc3ccc(OC(F)(F)F)cc3)cc2)c1N | 1.58 µM (active) | – | –
CCCC1c2nccn2CCCN1C(=O)c1ccc(OC)nc1 (stereo not drawn) | – | – | 11.3%
CN1CCCN(S(=O)(=O)c2ccccc2)CCC(=O)NCC1 | – | – | 25.3%
COc1cccc(NC(=O)Cn2c(=O)cc(C)c3c(C)nn(-c4cccc(F)c4)c32)c1 | – | – | -8.11%
O=C(Cn1cccc1-c1nc(-c2ccccc2)no1)Nc1ccccc1F | 3.98 µM (active) | – | –
Cc1cccc(C(=O)NCCC2CCN(C(=O)Nc3ccc(F)cc3F)CC2)c1 | – | – | -17.7%
